Data published in PubChem BioAssay (NCATS).
Results filed as inconclusive are left out. A call without a number means that no potency is given here. Active and inactive are the calls of the source. Calls come from the whole dose curve; as a rule, active = well fitted inhibition curve with a large enough effect; inconclusive = small, poorly fitted or top-dose-only effect; inactive = flat fitted curve, though single readings scatter. Peptide text beside a SMILES is read from it.

The compounds below were run on TAB113 (assay: qHTS profiling for inhibitors of Plasmodium falciparum proliferation (AID 504749; note: nearly all actives have a fitted effect of over 60% in size)). Conditions: P. falciparum in erythrocytes, SYBR Green DNA, 72 h; series mostly up to 28.7 µM.
Summary of the method: (§1)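 Each compound contacts P. falciparum-infected red blood cells for 72 h at 37 C; lysis buffer (Tris, EDTA, saponin, Triton X, SYBR Green I) is added and fluorescence measured next morning; values normalized to controls.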
Potency is the fitted concentration of half-maximal effect.

| Compound | Potency |
| --- | --- |
| CCCCCCC(O)C/C=C/CCCCCCCC(=O)O (stereo not drawn) | inactive |
| Cc1ccccc1OCC(O)CNCCOc1ccc(C(N)=O)cc1 (stereo not drawn) | inactive |
| CC(Cc1ccc(O)c(O)c1)C(C)Cc1ccc(O)c(O)c1 (stereo not drawn) | inactive |
| Cc1c(C)c2c(c(C)c1O)CC[C@@](C)(CCC[C@@H](C)CCC[C@@H](C)CCCC(C)C)O2 | inactive |
| CCCC(=O)Nc1ncnc2c1ncn2C1OC2COP(=O)(O)OC2C1OC(=O)CCC (stereo not drawn) | inactive |
| Nc1ncnc2c1ncn2[C@@H]1O[C@H](COP(=O)(O)OP(=O)(O)OP(=O)(O)O)[C@@H](O)[C@H]1O | inactive |
| Clc1cc(Cl)c(OCC#CI)cc1Cl | 5.01 µM (active) |
| CC1(C)S[C@@H]2[C@H](NC(=O)[C@@H](NC(=O)N3CCNC3=O)c3ccccc3)C(=O)N2[C@H]1C(=O)O | inactive |
| Cc1ccccc1 | inactive |
| C=CCSSSCC=C | inactive |
| CCCCC/C=C\C/C=C\CCCCCCCC(=O)O | inactive |
| CCOC(C)=O | inactive |
| O=C(O)CN(CCN(CC(=O)O)CC(=O)O)CC(=O)O | inactive |
| NC(=O)c1ncn(C2OC(CO)C(O)C2O)n1 (stereo not drawn) | inactive |
| O=CCCCC=O | inactive |
| CCCCCCOc1ccc(C(=N)N(CCCC)CCCC)c2ccccc12 | 10 µM (active) |

| Compound | Potency |
| --- | --- |
| C[C@]12O[C@H](C[C@]1(O)CO)n1c3ccccc3c3c4c(c5c6ccccc6n2c5c31)CNC4=O | 0.316 µM (active) |
| CC(NNC(=O)c1ccccc1)c1ccccc1 (stereo not drawn) | inactive |
| CCCCCCCC/C=C\CCCCCCCC(=O)O | inactive |
| Cc1cn([C@H]2C[C@H](O)[C@@H](CO)O2)c(=O)[nH]c1=O | inactive |
| CC1=C(/C=C/C(C)=C/C=C/C(C)=C/C=C/C=C(C)/C=C/C=C(C)/C=C/C2=C(C)C(=O)CCC2(C)C)C(C)(C)CCC1=O | inactive |
| Oc1cc(O)c2c(c1)OC(c1ccc(O)c(O)c1)C(O)C2 (stereo not drawn) | inactive |
| Cc1cc(C(=O)NNCc2ccccc2)no1 | inactive |
| CCCC(=O)O[C@]1(C(=O)CCl)[C@H](C)C[C@@H]2[C@H]3CCC4=CC(=O)C=C[C@]4(C)[C@@]3(F)C(=O)C[C@@]21C | 2.51 µM (active) |
| CCNC(=O)[C@@H]1CCCN1C(=O)[C@H](CCCN=C(N)N)NC(=O)[C@H](CC(C)C)NC(=O)[C@@H](Cc1c[nH]c2ccccc12)NC(=O)[C@H](Cc1ccc(O)cc1)NC(=O)[C@H](CO)NC(=O)[C@H](Cc1c[nH]c2ccccc12)NC(=O)[C@H](Cc1cnc[nH]1)NC(=O)[C@@H]1CCC(=O)N1 | 8.91 µM (active) |
| C[C@@H]1CCC2[C@@H](C)[C@@H](O)O[C@@H]3O[C@@]4(C)CC[C@@H]1[C@@]23OO4 (stereo partly drawn) | 0.0011 µM (active) |
| CC(=O)N[C@@H](CC(=O)O)C(=O)N[C@@H](CCC(=O)O)C(=O)O (Ac-Asp-Glu-OH) | inactive |
| COC(F)(F)C(Cl)Cl | inactive |
| CC(C)=O | inactive |
| CC1=C(/C=C/C(C)=C/C=C/C(C)=C/CO)C(C)(C)CCC1 | 11.2 µM (active) |
| CCN(CC)Cc1cc(Nc2ccnc3cc(Cl)ccc23)ccc1O | 0.0794 µM (active) |
| COC(=O)CCC(=O)CN | inactive |

Each compound was assayed on TAB165 in the same assay as above. Conditions: P. falciparum in erythrocytes, SYBR Green DNA, 72 h; series mostly up to 28.7 µM.
Summary of the method: as §1

| Compound | Potency |
| --- | --- |
| CCCCCCC(O)C/C=C/CCCCCCCC(=O)O (stereo not drawn) | inactive |
| Cc1ccccc1OCC(O)CNCCOc1ccc(C(N)=O)cc1 (stereo not drawn) | inactive |
| Cc1c(C)c2c(c(C)c1O)CC[C@@](C)(CCC[C@@H](C)CCC[C@@H](C)CCCC(C)C)O2 | inactive |
| CCCC(=O)Nc1ncnc2c1ncn2C1OC2COP(=O)(O)OC2C1OC(=O)CCC (stereo not drawn) | inactive |
| Nc1ncnc2c1ncn2[C@@H]1O[C@H](COP(=O)(O)OP(=O)(O)OP(=O)(O)O)[C@@H](O)[C@H]1O | inactive |
| Clc1cc(Cl)c(OCC#CI)cc1Cl | 11.2 µM (active) |
| CC1(C)S[C@@H]2[C@H](NC(=O)[C@@H](NC(=O)N3CCNC3=O)c3ccccc3)C(=O)N2[C@H]1C(=O)O | inactive |
| Cc1ccccc1 | inactive |
| C=CCSSSCC=C | inactive |
| CCCCC/C=C\C/C=C\CCCCCCCC(=O)O | inactive |
| CCOC(C)=O | inactive |
| O=C(O)CN(CCN(CC(=O)O)CC(=O)O)CC(=O)O | inactive |
| NC(=O)c1ncn(C2OC(CO)C(O)C2O)n1 (stereo not drawn) | inactive |
| CCOC(=O)C1=C(C)NC(C)=C(C(=O)OCC)C1c1ccccc1C=CC(=O)OC(C)(C)C | 11.2 µM (active) |
| CCCCCCOc1ccc(C(=N)N(CCCC)CCCC)c2ccccc12 | 12.6 µM (active) |
| C[C@]12O[C@H](C[C@]1(O)CO)n1c3ccccc3c3c4c(c5c6ccccc6n2c5c31)CNC4=O | 0.251 µM (active) |

| Compound | Potency |
| --- | --- |
| CC(NNC(=O)c1ccccc1)c1ccccc1 (stereo not drawn) | inactive |
| CCCCCCCC/C=C\CCCCCCCC(=O)O | inactive |
| COC(=O)C1=C(C#N)NC(C)=C(C(=O)OC(C)C)C1c1cccc([N+](=O)[O-])c1 (stereo not drawn) | 10 µM (active) |
| Cc1cn([C@H]2C[C@H](O)[C@@H](CO)O2)c(=O)[nH]c1=O | inactive |
| CC1=C(/C=C/C(C)=C/C=C/C(C)=C/C=C/C=C(C)/C=C/C=C(C)/C=C/C2=C(C)C(=O)CCC2(C)C)C(C)(C)CCC1=O | inactive |
| Oc1cc(O)c2c(c1)OC(c1ccc(O)c(O)c1)C(O)C2 (stereo not drawn) | inactive |
| Cc1cc(C(=O)NNCc2ccccc2)no1 | inactive |
| CCCC(=O)O[C@]1(C(=O)CCl)[C@H](C)C[C@@H]2[C@H]3CCC4=CC(=O)C=C[C@]4(C)[C@@]3(F)C(=O)C[C@@]21C | 2 µM (active) |
| CCNC(=O)[C@@H]1CCCN1C(=O)[C@H](CCCN=C(N)N)NC(=O)[C@H](CC(C)C)NC(=O)[C@@H](Cc1c[nH]c2ccccc12)NC(=O)[C@H](Cc1ccc(O)cc1)NC(=O)[C@H](CO)NC(=O)[C@H](Cc1c[nH]c2ccccc12)NC(=O)[C@H](Cc1cnc[nH]1)NC(=O)[C@@H]1CCC(=O)N1 | 3.16 µM (active) |
| C[C@@H]1CCC2[C@@H](C)[C@@H](O)O[C@@H]3O[C@@]4(C)CC[C@@H]1[C@@]23OO4 (stereo partly drawn) | 0.0009 µM (active) |
| CC(=O)N[C@@H](CC(=O)O)C(=O)N[C@@H](CCC(=O)O)C(=O)O (Ac-Asp-Glu-OH) | inactive |
| COC(F)(F)C(Cl)Cl | inactive |
| CC(C)=O | inactive |
| CCN(CC)Cc1cc(Nc2ccnc3cc(Cl)ccc23)ccc1O | 0.0447 µM (active) |
| COC(=O)CCC(=O)CN | inactive |
